Data as given in PubChem BioAssay AID1159580 (chemical genetic matrix, 2015).
Among all 5,500 compounds or so, about 2,000 (36%) were called active. Another 18% or so got no clear call; they are omitted. No stated cut-off is given here; in the data, active means normalized growth mostly below about 0.91 (no sharp cut-off); inconclusive means no clear call, values can overlap the other calls; inactive means mostly above about 0.92. Some of the results follow.

Assay: chemical genetic growth profiling, strain panel (AID 1159580);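 further: tested at 20 µM; growth read once vehicle control cultures reached saturation at 30 °C; 1 = growth at the plate median or of vehicle wells; lower values mean less growth of the strain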
Details: S. cerevisiae deletion strains, growth OD
[1] = locus YAL013W, strain DEP1, active compounds read low
[2] = locus YBR229C, strain ROT2, active compounds read low
[3] = locus YDL101C, strain DUN1, active compounds read low
[4] = locus YDR150W, strain NUM1, active compounds read low
[5] = locus YEL061C, strain CIN8, active compounds read low
[6] = locus YGR078C, strain PAC10, active compounds read low
[7] = locus YHR030C, strain SLT2, active compounds read low
[8] = locus YHR087W, strain rtc3, active compounds read low
[9] = locus YJL187C, strain SWE1, active compounds read low
[10] = locus YJR043C, strain POL32, active compounds read low
[11] = locus YJR075W, strain HOC1, active compounds read low
[12] = locus YLR039C, strain RIC1, active compounds read low
[13] = locus YLR058C, strain SHM2 (second series), active compounds read low
[14] = locus YLR085C, strain ARP6, active compounds read low
[15] = locus YLR262C, strain YPT6, active compounds read low
[16] = locus YML094W, strain GIM5, active compounds read low
[17] = locus YMR219W, strain ESC1, active compounds read low
[18] = locus YMR263W, strain SAP30, active compounds read low
[19] = locus YNL153C, strain GIM3, active compounds read low
[20] = locus YNL298W, strain CLA4 (second series), active compounds read low
[21] = locus YNL322C, strain KRE1, active compounds read low
[22] = locus YNR030W, strain Alg12, active compounds read low
[23] = locus YOL006C, strain TOP1, active compounds read low
[24] = locus YPL055C, strain LGE1, active compounds read low
[25] = locus YPL241C, strain CIN2, active compounds read low
[26] = locus YPR135W, strain CTF4, active compounds read low

Measured: normalized growth

COc1cc(/C=N\NC(=S)NC2CC3CCC2C3)cc(OC)c1OC (stereo unspecified)
inactive: [1] 0.985 | [2] 1.01 | [3] 1 | [4] 0.998 | [5] 0.994 | [6] 1 | locus YGR229C, strain SMI1, active compounds read low 1 | [7] 0.816 | [8] 1.03 | [9] 0.996 | [10] 1.02 | [11] 1.05 | [12] 0.97 | [13] 1.02 | [15] 1.05 | [16] 0.913 | [17] 1.02 | [18] 0.975 | [19] 1.01 | [20] 0.889 | [21] 1.01 | [22] 0.92 | [24] 0.923 | [25] 0.898 | [26] 0.843
active: [14] 0.653 | [23] 0.51

COc1cc(C=Nc2ccc(F)cc2)cc(OC)c1OC
inactive: [1] 0.995 | [2] 0.978 | [3] 1 | [4] 0.896 | [5] 0.986 | [6] 1 | [7] 1.02 | [8] 1.01 | [9] 0.998 | [10] 1.01 | [11] 0.954 | locus YKL190W, strain CNB1, active compounds read low 0.98 | [12] 0.983 | [13] 1.02 | [14] 0.965 | [15] 0.98 | [16] 0.988 | [17] 0.985 | [18] 1.01 | locus YMR307W, strain GAS1, active compounds read low 0.938 | [19] 1.01 | [20] 1 | [21] 0.979 | [22] 0.979 | [23] 1 | [24] 1.02 | [25] 0.997 | [26] 1.11

S=C(N/N=C\c1cccs1)NC1CC2CCC1C2 (stereo unspecified)
inactive: locus YAR019C, strain CDC15, active compounds read low 0.943 | locus YBL105C, strain PKC1, active compounds read low 0.94 | locus YBR135W, strain CKS1, active compounds read low 0.959 | locus YBR136W, strain MEC1, active compounds read low 0.95 | locus YBR160W, strain CDC28, active compounds read low 0.954 | locus YDL017W, strain CDC7, active compounds read low 0.941 | locus YDL028C, strain MPS1, active compounds read low 0.958 | [3] 0.952 | locus YDL108W, strain KIN28, active compounds read low 0.951 | locus YDL132W, strain cdc53, active compounds read low 0.96 | locus YDL214C, strain PRR2, active compounds read low 0.913 | locus YDR052C, strain DBF4, active compounds read low 0.945 | locus YDR054C, strain cdc34, active compounds read low 0.928 | locus YDR226W, strain ADK1, active compounds read low 0.937 | locus YDR477W, strain SNF1, active compounds read low 0.91 | locus YER123W, strain YCK3, active compounds read low 0.938 | locus YER133W, strain GLC7, active compounds read low 0.905 | locus YFL009W, strain cdc4, active compounds read low 0.934 | locus YFL029C, strain CAK1, active compounds read low 0.94 | locus YFR003C, strain YPI1, active compounds read low 0.951 | locus YFR019W, strain FAB1, active compounds read low 0.956 | locus YFR028C, strain CDC14, active compounds read low 0.944 | locus YGR040W, strain KSS1, active compounds read low 0.909 | locus YGR052W, strain FMP48, active compounds read low 0.921 | locus YGR092W, strain DBF2, active compounds read low 0.794 | locus YHR079C, strain IRE1, active compounds read low 0.75 | locus YHR082C, strain KSP1, active compounds read low 0.898 | locus YHR205W, strain SCH9, active compounds read low 0.732 | locus YIL147C, strain SLN1, active compounds read low 0.956 | locus YJL095W, strain BCK1, active compounds read low 0.89 | locus YJL128C, strain PBS2, active compounds read low 0.957 | locus YJL157C, strain FAR1, active compounds read low 0.885 | locus YJR016C, strain ILV3, active compounds read low 0.945 | locus YJR066W, strain TOR1 (second series), active compounds read low 0.87 | locus YJR066W, strain TOR1, active compounds read low 0.908 | locus YKL048C, strain ELM1, active compounds read low 0.934 | locus YKL067W, strain YNK1, active compounds read low 0.95 | locus YKL101W, strain HSL1, active compounds read low 0.949 | locus YKL193C, strain SDS22, active compounds read low 0.947 | locus YKL203C, strain TOR2, active compounds read low 0.978 | locus YLR133W, strain CKI1, active compounds read low 0.913 | locus YLR403W, strain SFP1, active compounds read low 0.787 | locus YML070W, strain DAK1, active compounds read low 0.927 | locus YMR001C, strain CDC5, active compounds read low 0.944 | locus YMR205C, strain PFK2 (second series), active compounds read low 0.946 | locus YMR277W, strain FCP1, active compounds read low 0.946 | locus YNL006W, strain LST8, active compounds read low 0.957 | locus YNL020C, strain ARK1, active compounds read low 0.918 | locus YNL161W, strain CBK1, active compounds read low 0.936 | locus YNL183C, strain NPR1, active compounds read low 0.967 | locus YNL207W, strain RIO2, active compounds read low 0.929 | locus YNL222W, strain SSU72, active compounds read low 0.936 | locus YNL307C, strain MCK1 (second series), active compounds read low 0.842 | locus YOL078W, strain AVO1, active compounds read low 0.939 | locus YOL136C, strain PFK27, active compounds read low 0.881 | locus YOR061W, strain CKA2, active compounds read low 0.948 | locus YOR119C, strain RIO1, active compounds read low 1.01 | locus YOR231W, strain MKK1, active compounds read low 0.935 | locus YOR329C, strain SCD5, active compounds read low 0.949 | locus YPL031C, strain PHO85, active compounds read low 0.879 | locus YPL153C, strain RAD53, active compounds read low 0.88 | locus YPL204W, strain HRR25, active compounds read low 0.842 | locus YPL209C, strain IPL1, active compounds read low 0.943 | locus YPR025C, strain CCL1, active compounds read low 0.959 | locus YPR106W, strain ISR1, active compounds read low 0.953 | locus YPR111W, strain DBF20, active compounds read low 0.953 | strain NNK1, active compounds read low 0.947 | strain TSCII, active compounds read low 0.932
active: [7] 0.763 | locus YLR113W, strain HOG1, active compounds read low 0.788 | locus YPL256C, strain CLN2, active compounds read low 0.736
